KB-V1 cytotox: KB-V1 MDR subline cytotoxicity. KB-V1 MDR cells viability, CellTiter-Glo, 72 h. Potency, µM (titrated, usually from 46.1 µM), hits mostly cytotoxic. 400,000 compounds, 3.4% hits. AID 1347076; also: nearly all actives have a fitted effect of over 60% in size
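Following 72 h at 37 degrees C with compound, KB-V1 cell viability was read by CellTiter-Glo luminescence, medium being phenol-red-free DMEM plus 10% FBS; concentration-response parameters came from normalized, curve-fitted qHTS data.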
MCF10A rereplic: inducers of DNA re-replication in MCF 10A breast cells; Potency, µM (doses to about 46.1 µM), usual class: activators; 350,000 compounds, 2.9% hits; AID 624296; MCF 10A DNA re-replication, Hoechst nuclear intensity, 48 h; also: nearly all actives have a fitted effect of over 50% in size
SW480 rereplic: DNA re-replication induction in SW480 cells; SW480 DNA re-replication, Hoechst DNA content imaging, 48 h; 340,000 compounds, 1.8% hits; AID 624297; Potency, µM (series often up to 46.1 µM), hits mostly activators; also: nearly all actives have a fitted effect of over 55% in size
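Per well, 250 cells were exposed to pinned compound for 48 hr. Nuclear DNA was visualised with Hoechst (40 min, 37 C) and total object intensity recorded by fluorescence scanning.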
KB-3-1 tox: KB-3-1 parental cell cytotoxicity; 400,000 compounds, 1.4% hits; KB-3-1 viability, CellTiter-Glo ATP luminescence, 72 h; Potency, µM (titrated, usually from 46.1 µM), actives largely listed as cytotoxic; also: nearly all actives have a fitted effect of over 60% in size
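Parental KB-3-1 viability, qHTS format: 72 h compound exposure, 37 °C; CellTiter-Glo; media-only wells and DMSO plates as controls; concentration-effect fits on corrected data.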
ELG1 repair inh: ELG1-dependent DNA repair inhibition; AID 504467; 330,000 compounds, 2.3% hits; Potency, µM (doses to about 46.1 µM), actives largely listed as inhibitors; HEK293T ELG1-luciferase reporter, luminescence, 16 h; DNA damage induced by 5-fluorouridine; also: nearly all actives have a fitted effect of over 55% in size
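DMSO vehicle served as the neutral condition. Each well held 2,000 cells given 5-fluorouridine plus compound; after 16 hr at 37 °C/5% CO2, ONE-Glo was added and luciferase measured 30 min later.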
Large screens that a line does not name were inactive; ! = not active in a repeat. Compounds with a hit are over-represented: about 8.1% of the library has one in this group of screens. Calls follow the shape of the dose curve; as a rule, active = well fitted curve in the direction sought with a large enough effect; inconclusive = small, poorly fitted or top-dose-only effect, or another doubt; inactive = no such curve, though single readings can be large; an effect the other way counts as inactive or inconclusive.

CCOc1cc(Br)ccc1S(=O)(=O)NCc1ccccc1	KB-V1 cytotox 15µM
C=CC(=O)N1C/C(=C/c2ccc(Cl)cc2)C(=O)/C(=C\c2ccc(Cl)cc2)C1	MCF10A rereplic inconclusive, SW480 rereplic 1.5µM, KB-3-1 tox inconclusive (no result: ELG1 repair inh)
O=c1c2ccccc2n(CC(O)CN2CCCCC2)c2ccccc12 (stereo not given)	KB-V1 cytotox inconclusive, MCF10A rereplic 21µM, SW480 rereplic 7.3µM
COc1ccc(OCCCC(=O)Nc2cccc([N+](=O)[O-])c2)cc1	KB-V1 cytotox inconclusive, SW480 rereplic inconclusive
C[C@@H]1COC(=O)[C@H](NC(=O)OCC2c3ccccc3-c3ccccc32)C/C=C\C[C@@H](CC(=O)N(CCO)Cc2ccccc2)C(=O)N1	none
CCOC(=O)Cn1nc(NC(=O)c2ccc(C(=O)OC)cc2)cc1C	MCF10A rereplic inconclusive
COc1ccc(C(CNC(=O)Cc2ccc(-c3ccccc3)cc2)N(C)C)cc1 (stereo not given)	MCF10A rereplic inconclusive, SW480 rereplic 18µM
COc1cccc(NC(=O)C2CCC(CNS(=O)(=O)c3cccs3)CC2)c1 (stereo not given)	MCF10A rereplic inconclusive, SW480 rereplic 20.6µM, KB-3-1 tox inconclusive
Cc1ccc(-n2ncc(C(=O)N3CCN(C4CCCCC4)CC3)c2C2CCN(C(=O)OC(C)(C)C)CC2)cc1	none (no result: MCF10A rereplic, SW480 rereplic, ELG1 repair inh)
COC(=O)c1ccc(Oc2nc3c(c(=O)n(C)c(=O)n3C)n2Cc2ccc(Cl)c(Cl)c2)cc1	none (no result: MCF10A rereplic, SW480 rereplic, ELG1 repair inh)
IC(I)I	none (no result: KB-V1 cytotox, KB-3-1 tox, ELG1 repair inh)
O=C(NCCc1ccc(F)cc1)c1cc(-c2ccncc2)nc2ccccc12	none (no result: KB-V1 cytotox, MCF10A rereplic, SW480 rereplic, KB-3-1 tox)
COc1ccc2c(c1)c(C(=O)N/N=C/c1ccc(Br)cc1)c(C)n2C	KB-V1 cytotox inconclusive, MCF10A rereplic 13µM, SW480 rereplic 10µM, KB-3-1 tox inconclusive, ELG1 repair inh inconclusive
CCCCn1nc(NC(=O)CCC)c2cc3cc(OC)ccc3nc21	KB-V1 cytotox inconclusive, MCF10A rereplic inconclusive, SW480 rereplic inconclusive
C=C1C(=O)OC2C=C(CO)CCC=C(CO)CC(OC(=O)C(C)C)C12 (stereo not given)	MCF10A rereplic 10µM, SW480 rereplic inconclusive, KB-3-1 tox inconclusive (no result: ELG1 repair inh)
CCN=C1NN=C(c2cc(C)n(CCc3ccccc3)c2C)CS1	KB-V1 cytotox inconclusive, MCF10A rereplic inconclusive
CC(NC(=O)c1ccc(NC(=O)CC2SC(N3CCCC3)=NC2=O)cc1)c1ccccc1 (stereo not given)	none
COc1ccc(CCC(=O)Nc2ccc(Cl)c(S(=O)(=O)N3CCCC3)c2)cc1	KB-V1 cytotox inconclusive, ELG1 repair inh 4.61µM
CO/N=C/c1ccc(N2CCN(C(=O)c3ccc(F)cc3)CC2)c([N+](=O)[O-])c1	KB-V1 cytotox 16µM, ELG1 repair inh inconclusive
COc1ccccc1CNC(=O)Cn1c(=O)oc2cc(S(=O)(=O)N3CCC(C)CC3)ccc21	KB-3-1 tox 18µM (no result: MCF10A rereplic, SW480 rereplic, ELG1 repair inh)
Cc1csc2c(SCC(=O)NNC(=O)C(Cl)Cl)ncnc12	none
Cc1ccnc2cc(Cl)c(Cl)cc12	KB-V1 cytotox inconclusive (no result: MCF10A rereplic, SW480 rereplic, ELG1 repair inh)
O=C(CSc1ncnc2c1oc1ccccc12)Nc1ccc2c(c1)OCCO2	KB-V1 cytotox 16µM (no result: ELG1 repair inh)
CCc1noc(C)c1C(=O)N1CCN(c2cccc(C)c2C)CC1	KB-V1 cytotox inconclusive, KB-3-1 tox inconclusive
COc1cc(C(=O)Nc2ccc(Nc3ccccc3)cc2)cc(OC)c1OC	MCF10A rereplic 21µM, ELG1 repair inh inconclusive
COc1ccc(CSc2nc(C)cc(=O)[nH]2)cc1Br	KB-V1 cytotox 18µM
CCN(CC(=O)Nc1c(F)cccc1F)C(=O)c1ccc(N2CCCCC2)c([N+](=O)[O-])c1	KB-V1 cytotox inconclusive
CCCCC(=O)NC(c1ccc([N+](=O)[O-])cc1)c1c(O)ccc2ccccc12 (stereo not given)	KB-V1 cytotox 16µM, MCF10A rereplic inconclusive, SW480 rereplic inconclusive, KB-3-1 tox inconclusive, ELG1 repair inh 26µM
Cc1cccc(NC(=O)c2c(C)cc(C)nc2SCC(=O)Nc2c(C)cc(C)cc2C)c1	none (no result: MCF10A rereplic, SW480 rereplic, ELG1 repair inh)
COc1cccc(/C=N\n2c(C)nnc2C)c1OC	ELG1 repair inh inconclusive
COc1ccc([C@H]2CC(=O)C=C(c3ccc(OC)cc3OC)C2)cc1	KB-V1 cytotox 1.5µM, MCF10A rereplic inconclusive, SW480 rereplic 13µM, KB-3-1 tox 0.82µM, ELG1 repair inh inconclusive
CC(=O)N/N=C/c1cc([N+](=O)[O-])ccc1OCCOc1ccccc1	SW480 rereplic 21µM, ELG1 repair inh inconclusive
COc1c(O)cccc1/C=N/NC(=O)Cn1ccnc1C	ELG1 repair inh 23.1µM
O=S(Cc1cc(Sc2ccccc2)nc(-c2ccccc2)n1)c1ccccc1 (stereo not given)	KB-V1 cytotox inconclusive, MCF10A rereplic 23µM, SW480 rereplic inconclusive, KB-3-1 tox inconclusive, ELG1 repair inh inconclusive
CCOC(=O)Nc1cccc(OCC(=O)Nc2ccc(OC)cc2OC)c1	ELG1 repair inh inconclusive
COc1cc(/C=C/C(=O)Nc2nc3ccc(S(=O)(=O)N(C)C)cc3s2)cc(OC)c1OC	MCF10A rereplic inconclusive, SW480 rereplic 10µM, KB-3-1 tox inconclusive, ELG1 repair inh inconclusive
CCCCOc1ccccc1C1CC(=O)NC2=C1C(=O)CCC2 (stereo not given)	KB-V1 cytotox inconclusive, MCF10A rereplic 4.1µM, SW480 rereplic inconclusive, KB-3-1 tox inconclusive
O=c1oc(-c2ccc([N+](=O)[O-])cc2)nc2ccc(O)cc12	none
O=C(Cc1cccs1)N/N=C\c1ccc([N+](=O)[O-])s1	MCF10A rereplic inconclusive, ELG1 repair inh 14.6µM
O=C(Cc1ccc(Cl)cc1)Nc1ccc(N2CCN(C(=O)c3ccco3)CC2)c(Cl)c1	KB-V1 cytotox inconclusive, MCF10A rereplic inconclusive, KB-3-1 tox inconclusive, ELG1 repair inh 13µM
O=C(CSc1ccc(-c2ccc(F)cc2)nn1)NC1CCCCC1	KB-V1 cytotox inconclusive, MCF10A rereplic inconclusive
Cc1nc(SCC(=O)N(CC(C)C)C2CCS(=O)(=O)C2)c2c(C)c(C)sc2n1 (stereo not given)	KB-V1 cytotox 3.66µM, KB-3-1 tox inconclusive
O=C(NCc1ccccc1)c1nc(-c2ccc(Cl)cc2)n2c1CCCCC2	KB-V1 cytotox inconclusive (no result: MCF10A rereplic, SW480 rereplic, ELG1 repair inh)
CC(Sc1ncnc2c1cnn2-c1ccccc1)C(=O)NCC1CCCO1 (stereo not given)	none
O=C(Nc1cccc(C(F)(F)F)c1)c1sc(Cl)nc1C(F)(F)F	MCF10A rereplic 21µM, ELG1 repair inh inconclusive
COc1ccc(CCNC(=O)Cn2cc(C(=O)c3ccc(Cl)cc3)c(=O)c3ccc(C)nc32)cc1OC	none (no result: MCF10A rereplic, SW480 rereplic, ELG1 repair inh)

Screens as filed in PubChem.
